Reference: PubChem BioAssay (NCATS)
Records with an inconclusive call do not appear. A call without a number means that no potency is given here. Calls of active or inactive are those of the source. The call rests on the fitted dose curve; in most records, active means well fitted curve in the direction sought with a large enough effect; inconclusive means small, poorly fitted or top-dose-only effect, or another doubt; inactive means no such curve, though single readings can be large; an effect the other way counts as inactive or inconclusive.

Legend:
[1] = biological target: Arylsulfatase A (Homo sapiens) (UniProt P15289); experiment: qHTS screen for enhancers of Arylsulfatase A (ASA1): LOPAC Validation Assay (AID 720538); settings: ASA enzyme activity, LOPAC qHTS enhancer assay; series mostly up to 57.5 µM
Procedure, shortened: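 Cell-based enhancement test: residual ASA activity in SV40-transformed I179S patient fibroblasts is measured by pNCS turnover (0.5mM final, 14h, room temperature) following 48h compound incubation; higher fluorescence indicates activation.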

[2] = qHTS for compounds that reverse cellular toxicity of Amyloid beta (A-beta) peptide in yeast: LOPAC Validation Assay (AID 720559); settings: yeast expressing A-beta; series mostly up to 46.1 µM
Procedure, shortened: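 Here, A-beta-toxic yeast grow with test compounds at 30 C for 48 hr before optical density at 600 nm is recorded; data are normalized against DMSO and the FeCl3-clioquinol control.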

[3] = qHTS for Activators of Parkin Expression: LOPAC Validation Assay (NLuc Reporter) (AID 720572; further: potency means the concentration at half of the fitted maximal effect); settings: Parkin promoter NanoLuc reporter cells, luminescence; series mostly up to 46.1 µM
Procedure, shortened: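 NLuc signal, read 10 min after reagent and following a prior FLuc read, is normalized to DMSO (0) and positive controls (100%). Cells: neuronal Parkin-promoter coincidence reporter line; compounds tested 7-point, 24 h, 37 C, 5% CO2.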

Sequence of Arylsulfatase A (Homo sapiens) (P15289 whole entry, looked up): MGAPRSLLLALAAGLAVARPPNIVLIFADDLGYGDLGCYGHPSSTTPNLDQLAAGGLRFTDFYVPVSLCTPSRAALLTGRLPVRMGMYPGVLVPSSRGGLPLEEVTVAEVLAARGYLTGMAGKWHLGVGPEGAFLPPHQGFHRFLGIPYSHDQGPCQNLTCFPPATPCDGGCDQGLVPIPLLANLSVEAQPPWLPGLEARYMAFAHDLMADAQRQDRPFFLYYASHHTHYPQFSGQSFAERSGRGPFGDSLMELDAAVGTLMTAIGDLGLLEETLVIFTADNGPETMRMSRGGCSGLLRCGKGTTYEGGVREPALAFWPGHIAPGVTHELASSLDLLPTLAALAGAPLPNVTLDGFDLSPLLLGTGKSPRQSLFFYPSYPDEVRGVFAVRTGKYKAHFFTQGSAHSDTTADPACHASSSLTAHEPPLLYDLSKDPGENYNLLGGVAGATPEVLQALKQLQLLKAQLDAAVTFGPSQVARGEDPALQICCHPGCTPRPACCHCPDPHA

Structure (SMILES) | Potency [1] | outcome [2] | Potency [3]
CCCN(CCC)C(=O)C(CCC(=O)O)NC(=O)c1ccccc1 (configuration not stated) | inactive | inactive | inactive
CCc1c(C)[nH]c2c1C(=O)C(CN1CCOCC1)CC2 (configuration not stated) | – | – | inactive
C[n+]1cc2c3c(ccc2c2ccc4cc5c(cc4c21)OCO5)OCO3 | inactive | inactive | inactive
COc1ccc([C@@H]2Sc3ccccc3N(CCN(C)C)C(=O)[C@@H]2OC(C)=O)cc1 | – | – | inactive
COC(=O)C1=C(C)NC(C)=C(C(=O)OC(C)(C)CN(C)CCC(c2ccccc2)c2ccccc2)C1c1cccc([N+](=O)[O-])c1 (configuration not stated) | – | inactive | inactive
CN/C(=C\[N+](=O)[O-])NCCSCc1ccc(CN(C)C)o1 | inactive | inactive | inactive
CCN(CC)CCNC(=O)c1cc(S(C)(=O)=O)ccc1OC | – | inactive | inactive
C(=C\c1ccccc1)/CN1CCN(C(c2ccccc2)c2ccccc2)CC1 | inactive | inactive | inactive
CCO/C([O-])=N/c1c[n+](N2CCOCC2)no1 | – | inactive | inactive
COc1ccc(CCN(C)CCCC(C#N)(c2cc(OC)c(OC)c(OC)c2)C(C)C)cc1OC (configuration not stated) | – | – | inactive
C[C@@H](O)[C@H]1C(=O)N2C(C(=O)O)=C(SCCN=CN)C[C@H]12 | – | – | inactive
CCOC(=O)C1=C(C)NC(C)=C(C(=O)OC)C1c1cccc(Cl)c1Cl (configuration not stated) | inactive | inactive | 2590 nM (active)
CCCOc1ccccc1-c1nc2n[nH]nc2c(=O)[nH]1 | inactive | inactive | inactive
COc1cc(C(=O)OCCCN2CCCN(CCCOC(=O)c3cc(OC)c(OC)c(OC)c3)CC2)cc(OC)c1OC | – | inactive | inactive
CN1C(=O)CC[C@H]1c1cccnc1 | inactive | inactive | inactive
CN(C)[C@@H]1C(=O)C(C(N)=O)=C(O)[C@@]2(O)C(=O)C3=C(O)c4c(O)ccc(Cl)c4[C@@H](O)[C@H]3C[C@@H]12 | – | inactive | inactive
C#CCN(C)CCCOc1ccc(Cl)cc1Cl | – | inactive | inactive
CCN(CC)CCNC(=O)c1ccc(NC(C)=O)cc1 | – | inactive | inactive
CN1C[C@H](C(=O)N[C@]2(C)O[C@@]3(O)[C@@H]4CCCN4C(=O)[C@H](Cc4ccccc4)N3C2=O)C[C@@H]2c3cccc4[nH]cc(c34)C[C@H]21 | inactive | inactive | inactive
